Measured values from PubChem BioAssay AID1259240 (Keith Lab, Institute of Cancer Science, University of …, 2017).
Active and inactive are the calls of the source. Rule as the data show it: active = fold change mostly below about -2 (no sharp cut-off); inactive = mostly above about -1.8.

Experiment: TERT promoter activity modulators, primary screen, cell-based, luciferase reporter, human (AID 1259240)
Details: A2780 TERT promoter luciferase reporter, 16 h; at 20 µM, fold versus average of vehicle-only wells

Fold change, inactive:
c1ccc(COc2ccc(Oc3nc(N4CCOCC4)nc(N4CCOCC4)n3)nn2)cc1 -1.03, COC(=O)c1[nH]c(=O)c2ccccc2c1O -1.15, COc1ccccc1N1CCN(S(=O)(=O)c2cccc3cccnc23)CC1 -1.29, CCNc1nc(NCC)nc(OCCNS(=O)(=O)c2ccccc2)n1 -1.79, COc1ccc(N2CN=c3s/c(=C4\C(=O)N(C)c5ccccc54)c(=O)n3C2)cc1 -1.56, CN(C)S(=O)(=O)N(CC(=O)Nc1ccccc1F)c1ccccc1 -1.38, CC1CCCC(NC(=O)CN(C)S(=O)(=O)c2ccc3c(c2)CCC(=O)N3)C1C (centres undefined) -1.68, CCOC(=O)C1CCCN(c2c(N3CCOCC3)c(=O)c2=O)C1 (centres undefined) -1.15, COc1ccc(Nc2c(-c3c[nH]c4ccccc34)nc3cnccn23)cc1 -1.09, CCOC(=O)N1CCC(Nc2c(NCCN3CCCCC3CC)c(=O)c2=O)CC1 (centres undefined) -1.19, Cn1c2ccccc2c2cnn(CC(=O)N3CCN(C4CCCCC4)CC3)c(=O)c21 -1.05, CC(=O)c1cc2c(cc1NC(=O)c1cc(C)nn1-c1ccccc1)OCO2 -1.17, c1ccc2c(NCCCN3CCOCC3)c3c(nc2c1)CCCC3 -1.45, COc1ccc(C2C3C(=O)N(C(C)C)C(=O)C3ON2c2ccc(Cl)cc2)cc1 (centres undefined) -1.62, CNC(=O)c1ccc(-c2nn(C)c(=O)c3ccccc23)cc1 -1.06, Clc1ccc(-c2nnn3c2nc(NCC2CCCO2)c2ccccc23)cc1 (centres undefined) -1.11, Cn1c(=O)[nH]c(=O)c2c1nc(NCCc1ccccc1)n2CCO -1.23, Cc1ccc(-c2nc3ccccc3n3cc4c(=O)n(C)c(=O)n(C)c4c23)cc1 -1.32, Cc1cc(C)cc(N(CC(=O)O)S(=O)(=O)c2ccc3[nH]c(=O)c(=O)[nH]c3c2)c1 1.37, CCOC(=O)Cn1c(=O)oc2cc(S(=O)(=O)NC3CCN(C(=O)OCC)CC3)ccc21 1.58, Cc1oc2cc(OC(=O)N3CCOCC3)ccc2c(=O)c1Oc1ccccc1Br -1.46, CCOc1cc(C2NC(=O)c3n[nH]c(C)c32)ccc1O (centres undefined) 1.27, COCCN1C(=O)C(=O)/C(=C(\O)c2ccc(C)cc2)C12C(=O)N(C)c1ccccc12 (centres undefined) -1.06, O=C(CCN1C(=O)c2ccccc2S1(=O)=O)Nc1cccc(Br)c1 1.01, CC(CCc1ccco1)NC(=O)Cn1ncc2c1-c1ccccc1OC2 (centres undefined) 1.12, CCc1nc(C)cn1S(=O)(=O)c1cc(C)c(OC)cc1C -1.15, COc1nnc(-c2ccc(N3CCCCC3)c(N)c2)c2ccccc12 -1.98, O=C(Cn1ncc2c3ccccc3n(Cc3ccc(Cl)cc3)c2c1=O)NC1CC1 -1.11, CN1CCc2nc3sc(C(=O)Nc4ccc(F)cc4)c(N)c3cc2C1 -1.42, O=C(CSc1nc(-c2ccco2)cc(C(F)(F)F)n1)NCC1CCCO1 (centres undefined) -1.44, CCCc1cc(C(=O)Nc2c(C)n(C)n(-c3ccccc3)c2=O)no1 -1.12, Cc1nc(SCc2cccc(C(F)(F)F)c2)c2c(=O)n(C)c(=O)n(C)c2n1 1.26, CCN1CCN(CCNc2cc(C)nc3c(-c4ccc(OC)c(OC)c4)c(C)nn23)CC1 -1.31, Cc1nn2c(=O)/c(=C/c3ccc(Cl)c(Cl)c3)sc2nc1=O 1.84, Cc1ccc2ccc(C(Nc3ccccn3)c3ccncc3)c(O)c2n1 (centres undefined) -1.62, O=C(Nc1cnn(Cc2ccc(F)cc2)c1)c1cc(C2CC2)on1 -1.17, CC(C)C(NS(=O)(=O)c1ccc2c(c1)oc(=O)n2C)C(=O)N1CCN(c2ccccc2F)CC1 (centres undefined) 1.1

Fold change, active:
O=C(Nc1nnc(N2CCCCC2)s1)Nc1ccccc1Cl -2.93

outcome, inactive:
C1=C(c2cccnc2)Nc2nc3ccccc3n2C1c1cccs1 (centres undefined)
